From PubChem BioAssay come the findings set out here.

Usually viability stands for a read-out of living cells in per cent, often relative to untreated cells.

Results filed as inconclusive are left out. A number with no mark means an inactive call.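 Rule for the calls: active = viability at or below 27.92% in each of two runs, the all-compound median minus 4 SD; inconclusive = no clear call, values can overlap the other calls; inactive = the rest.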

The assay is described as follows: viability of PTEN-null HCT116 cells – cell-based, HCT116 clonal line, CellTiter-Glo, pilot screen (AID 824).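 Note: 0% = 20 µM Hyamine control and 100% = vehicle cell control.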 The settings on record: HCT116 PTEN-deleted viability, 60 h, at 10 µM, stronger effect = lower value.
Take `CCOC(=O)Cn1c(CN2CC(C)OC(C)C2)nc2c1c(=O)n(C)c(=O)n2C` (stereo not drawn): the viability was 95%.
Turning to `COc1ccc(OC)c(-n2c(SCC(=O)Nc3cc(C)on3)nnc2-c2c[nH]c3ccccc23)c1`, the viability was 78.8%.
As to `COc1ccc(CCNC(=O)c2cc3ccccn3n2)c(OC)c1OC`, the viability was 106%.
As to `O=C(OCn1nnc2ccccc2c1=O)c1cccs1`, the viability was 95.9%.
On to `O=C(NCc1cn2ccsc2n1)c1cccs1`, for which the viability is 95.8%.
Regarding `CCOc1ccc(OCC)c(NC(=O)C2CCCN2S(=O)(=O)c2cccc3cccnc23)c1` (stereo not drawn), the viability was 65.7%.
For `CCOCCn1c(SCCc2ccccc2)nc2c1c(=O)[nH]c(=O)n2C`, the viability was 98.9%.
Consider `Cc1ccc(S(=O)(=O)Cc2ccc(C(=O)N3CCN(c4ccccn4)CC3)o2)cc1`, for which the viability is 79.8%.
Regarding `CCC(C)(C(=O)NC1CCCCC1)N(Cc1ccco1)C(=O)CNC(=O)c1ccccc1` (stereo not drawn), the viability was 90.1%.
As for `CCC(C)Sc1nc2c([nH]c3ccccc32)c(=O)n1C` (stereo not drawn), the viability was 70.6%.
Take `Cc1onc(-c2ccccc2Cl)c1C(=O)Nc1ccc(OCC(=O)N2CCOCC2)cc1`: the viability is 99.5%.
Turning to `COCCn1c(SCC(=O)Nc2ccccc2)nc2c1c(=O)[nH]c(=O)n2C`, the viability was 95.5%.
For `Cc1cccc(OCC2=N/C(=C\N(C)C)C(=O)O2)c1`, the viability was 91.3%.
Consider `Cc1[nH]c2ccccc2c1CCC(N)=O`, for which the viability was 96.2%.
Regarding `CCCc1nc(N2CCN(C)CC2)c2sc(=S)n(-c3ccccc3)c2n1`, the viability was 82.6%.
Regarding `CCCc1nc(N)nc2c1C(=O)CC(C)(C)C2`, the viability was 87.6%.
With `COc1ccccc1CC(=O)N1CCN(c2cccc(C(F)(F)F)c2)CC1`, the viability was 60.9%.
Regarding `O=C(CCC(=O)OCCCC(F)(F)C(F)(F)F)Nc1ccccc1`, the viability was 104%.
Regarding `CCN1CCN(C(=O)CSCc2nc(-c3ccc(OC)c(OC)c3)oc2C)CC1`, the viability was 101%.
For `COc1ccc(S(=O)(=O)n2cnc3cc(C)c(C)cc32)cc1`, the viability is 93.4%.
Turning to `Cc1cccc(C(=O)N2CCN(Cc3ccc4c(c3)OCO4)CC2)c1`, the viability was 95.7%.
Regarding `O=C(NCCCNC(=O)c1cccs1)c1cccs1`, the viability is 108%.
With `Cn1c(NC(=O)CC2CCCCC2)cc(=O)n(C)c1=O`, the viability was 87%.
